# Test results from article PMC8222333, “AsCas12a ultra nuclease facilitates the rapid generation of therapeutic cell medicines”.
# Positions count from the first letter of the chain named.
# B1: TAAC (dsDNA)
# DNA 1: GCTATCTAGTGCTCAGTACGCACTGTAACAGGAAACTTCTGGCAGGACCAGGTCATGAGATCGGAAGAGCACACGTCTGAACTCCAGTCA
# DNA 2: TGACTGGAGTTCAGACGTGTGCTCTTCCGATCTCATGACCTGGTCCTGCCAGAAGTTTCCTGTTACAGTGCGTACTGAGCACTAGATAGC
# RNA: AAUUUCUACUCUUGUAGAUAGGAAACUUCUGGCAGGACC
# B2: TAGT (dsDNA)
# DNA 1: B1 DNA 1 with A28G, C29T
# DNA 2: B1 DNA 2 with G62A, T63C
# RNA: B1 RNA
# B3: TACG (dsDNA)
# DNA 1: B1 DNA 1 with A28C, C29G
# DNA 2: B1 DNA 2 with G62C, T63G
# RNA: B1 RNA
# B4: TAGC (dsDNA)
# DNA 1: B1 DNA 1 with A28G
# DNA 2: B1 DNA 2 with T63C
# RNA: B1 RNA
# B5: TACC (dsDNA)
# DNA 1: B1 DNA 1 with A28C
# DNA 2: B1 DNA 2 with T63G
# RNA: B1 RNA
# B6: TAAG (dsDNA)
# DNA 1: B1 DNA 1 with C29G
# DNA 2: B1 DNA 2 with G62C
# RNA: B1 RNA
# B7: TACA (dsDNA)
# DNA 1: B1 DNA 1 with A28C, C29A
# DNA 2: B1 DNA 2 with G62T, T63G
# RNA: B1 RNA
# B8: TAGG (dsDNA)
# DNA 1: B1 DNA 1 with A28G, C29G
# DNA 2: B1 DNA 2 with G62C, T63C
# RNA: B1 RNA
# B9: TAAT (dsDNA)
# DNA 1: B1 DNA 1 with C29T
# DNA 2: B1 DNA 2 with G62A
# RNA: B1 RNA
# Assays:
# Test in all cases: Spec-seq (native PAGE EMSA with sequencing of bound and unbound); 25 mM Tris-HCl pH 7.4, 150 mM KCl, 5 mM MgCl2, 10% glycerol, 1 mM DTT, 40 ng/uL salmon sperm DNA; 400 nM Cas12a, 480 nM crRNA, 50 nM library, 37 C 1 h; native PAGE at room temperature; high values mean tight binding
# Details in all cases: protein: recombinant
# dAsCas12a S542R = dAsCas12a S542R (Acidaminococcus sp., UniProt U2UMQ6 1-1307, S542R;D908A;E993A;D1235A)
# d-enCas12a = d-enCas12a (Acidaminococcus sp., UniProt U2UMQ6 1-1307, E174R;S542R;K548R;D908A;E993A;D1235A)
# d-enCas12a-Ultra = d-enCas12a-Ultra (Acidaminococcus sp., UniProt U2UMQ6 1-1307, E174R;S542R;K548R;M537R;F870L;D908A;E993A;D1235A)
# 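Further: relative affinity from the bound to unbound sequence frequency ratio in Spec-seq.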
Binder,binding signal (dAsCas12a S542R) [lnKA],binding signal (d-enCas12a) [lnKA],binding signal (d-enCas12a-Ultra) [lnKA]
B1,-8.34,-4.66,-2.03
B2,-8.48,-5.67,-3.31
B3,-7.71,-3.12,-0.852
B4,-8.4,-5.51,-3.07
B5,-7.06,-1.02,-0.362
B6,-8.68,-5.56,-3.25
B7,-7.41,-1.33,-0.355
B8,-8.66,-5.6,-3.37
B9,-8.37,-5.67,-3.27
